# System: E18 rat cortical neuron-glia co-culture
# Test: fiber score / MBP score (myelination specific beyond OL differentiation) (ratio); higher = more myelination-specific MBP alignment
# Conditions: 1 µM; treatment time: 8 days (DIV5-DIV13)
# Summary of the method: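 The measure is the ratio of fiber score to MBP score, where fiber score is continuous MBP fiber length per Olig2+ nucleus and MBP score is thresholded MBP area × intensity per Olig2+ nucleus. Primary E18 rat cortical co-cultures received library compounds at 1 or 5 µM in myelination medium from DIV5 to DIV13, then were fixed in 4 % paraformaldehyde and stained for MBP, Olig2 and DAPI before analysis of four 10X fields per well in duplicate wells.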
row,SMILES,fiber score / MBP score
1,CN1C(=O)CC[C@H]1c1cccnc1 [Cotinine],0.604
2,CN(C)c1nc(N(C)C)nc(N(C)C)n1 [Altretamine],0.923
3,S=c1[nH]cnc2nc[nH]c12 [Mercaptopurine],0.858
4,Cc1ncc([N+](=O)[O-])n1CC(C)O (configuration not stated) [Secnidazole],0.462

# Same assay, conditions: 5 µM; treatment time: 8 days (DIV5-DIV13)
row,SMILES,fiber score / MBP score
1,CCn1cc(C(=O)O)c(=O)c2ccc(C)nc21 [Nalidixic Acid],0.797
2,C[C@H]1c2cccc(O)c2C(=O)C2=C(O)[C@]3(O)C(=O)C(C(N)=O)=C(O)[C@@H](N(C)C)[C@@H]3[C@@H](O)[C@@H]21 [Doxycycline],0.815
3,CCOC(=O)N1CCC(=C2c3ccc(Cl)cc3CCc3cccnc32)CC1 [Loratadine],0.575
4,CCC1=C[C@@H]2CN(C1)Cc1c([nH]c3ccccc13)[C@@](C(=O)OC)(c1cc3c(cc1OC)N(C)[C@H]1[C@@](O)(C(=O)OC)[C@H](OC(C)=O)[C@]4(CC)C=CCN5CC[C@]31[C@@H]54)C2 [Vinorelbine],0.453
5,O=C(O[C@@H]1Cc2c(O)cc(O)cc2O[C@@H]1c1cc(O)c(O)c(O)c1)c1cc(O)c(O)c(O)c1 [Epigallocatechin gallate],1.01
6,Cc1onc(-c2ccccc2)c1C(=O)N[C@@H]1C(=O)N2[C@@H]1SC(C)(C)[C@@H]2C(=O)O [Oxacillin],0.897
7,CN1CCC[C@H]1c1cccnc1 [Nicotine],1.06
8,C=C1/C(=C\C=C2/CCC[C@]3(C)[C@@H]([C@H](C)CCCC(C)(C)O)CC[C@@H]23)C[C@@H](O)C[C@@H]1O [Calcitriol],0.531

# Source: the supplement of paper PMC4840960
